Source: PubChem BioAssay
NPR1 antag: human Npr1 receptor antagonism. HEK293 hNpr1 GloSensor cGMP, ANP-stimulated luminescence. 76,000 tested, 1.6% active. Potency, µM (highest dose often 46.3 µM), for the others: top-dose activity change, negative = inhibition, actives largely listed as inhibitors; calls by dose curve; also: nearly all actives have a fitted effect of over 60% in size
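HEK293 cells stably expressing human Npr1 and cGMP GloSensor pGS-40F, loaded 2 h with 2% GloSensor reagent, given compound 30 min at room temperature. Luminescence read before and 20 min after 0.1 nM hNppA.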
Luciferase inh: inhibitors of firefly (Photinus pyralis) luciferase | P08659 | purified P. pyralis luciferase, luminescence, biochemical | Potency, µM (highest dose often 115 µM), hits mostly inhibitors | 76,000 tested, 2.5% active; also: nearly all actives have a fitted effect of over 65% in size
Target sequence (P08659 whole entry, looked up): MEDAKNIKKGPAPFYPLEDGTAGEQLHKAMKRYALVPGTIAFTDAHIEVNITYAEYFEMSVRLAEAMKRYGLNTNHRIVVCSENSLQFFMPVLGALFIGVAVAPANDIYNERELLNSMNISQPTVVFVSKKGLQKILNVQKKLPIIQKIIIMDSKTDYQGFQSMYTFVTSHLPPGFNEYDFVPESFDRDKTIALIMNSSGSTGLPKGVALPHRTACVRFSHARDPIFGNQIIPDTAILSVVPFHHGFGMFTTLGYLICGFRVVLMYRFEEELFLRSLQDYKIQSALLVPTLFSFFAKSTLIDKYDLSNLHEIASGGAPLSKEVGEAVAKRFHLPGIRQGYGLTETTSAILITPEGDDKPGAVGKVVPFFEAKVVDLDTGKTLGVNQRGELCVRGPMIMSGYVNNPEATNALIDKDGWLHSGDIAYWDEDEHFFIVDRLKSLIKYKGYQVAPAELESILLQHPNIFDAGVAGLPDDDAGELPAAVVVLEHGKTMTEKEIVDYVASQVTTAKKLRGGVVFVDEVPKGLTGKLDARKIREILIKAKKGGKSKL
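Luminescence read by CCD imager after adding enzyme (10nM final) to wells holding compound, titrated in qHTS. Substrates 10uM each D-luciferin and ATP; buffer 50mM Tris acetate pH 7.5, 10mM Mg acetate, Tween-20, BSA.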
GPT2 inhibitor: blocks human glutamate pyruvate transaminase 2 | Recombinant GPT2, coupled pyruvate oxidase/HRP Amplex Red fluorescence | Potency, µM (series often up to 57.7 µM), for the others: at the top dose activity change, negative = inhibition, hits mostly inhibitors | 100,000 tested, 0.25% active | AID 1671188 | Q8TD30; also: nearly all actives have a fitted effect of over 60% in size
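Inhibition is scored from Amplex Red fluorescence generated when pyruvate oxidase and HRP act on pyruvate released by GPT2. Reactions contain 10ng/uL enzyme, 250uM a-KG and 2mM L-alanine and run 30 min at room temperature.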
3T3 cytotox: kills NIH 3T3 cells | NIH 3T3 viability, CellTiter-Glo ATP luminescence, 48-72 h | Potency, µM (highest dose often 96.7 µM), for inactives: at the top dose activity change, negative = cytotoxicity, most hits filed as inhibitors | 94,000 tested, 4.3% active; also: nearly all actives have a fitted effect of over 55% in size
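Cytotoxicity was measured by CellTiter-Glo ATP luminescence after 48 or 72 h compound exposure at 37 °C. Mouse NIH 3T3 fibroblasts were seeded at 400 cells/well and dosed by 23 nL pin transfer.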
HEK293 tox: cytotoxic compounds in HEK 293 cells | 94,000 tested, 6.6% active | Potency, µM (top dose mostly 115 µM), for inactives: top-dose activity change, negative = cytotoxicity, usual class: inhibitors | HEK 293 viability, ATP luminescence (CellTiter-Glo), 48-72 h | AID 1345083; also: nearly all actives have a fitted effect of over 60% in size
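ATP-coupled CellTiter-Glo luminescence served as viability read-out, recorded 10 min after reagent addition at room temperature. HEK 293 cells, 250 cells/well, had been incubated with pintool-transferred compound for 48 or 72 hr at 37 degree Celsius.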
Numbers without * were called inactive; i = inactive; ? = inconclusive; · = no result given; [ ] = dose if it differs, or a comment. This is a sample that favours compounds with a hit; in the whole collection about 10% have one here. Unless noted, calls follow the shape of the dose curve; as a rule, active = well fitted curve in the direction sought with a large enough effect; inconclusive = small, poorly fitted or top-dose-only effect, or another doubt; inactive = no such curve, though single readings can be large; an effect the other way counts as inactive or inconclusive. % is scaled to controls: 0 for no effect and ±100 for the full control effect; potency is read from the fitted curve at half-maximal effect.

SMILES	NPR1 antag	Luciferase inh	GPT2 inhibitor	3T3 cytotox	HEK293 tox
O=C(NCCCN1CCCC1)c1ccc(-c2ccc(N3CCCCC3)nc2)cc1	-0.1%	?	i	?	?
O=C1[C@H]2CN(Cc3ccc(C(F)(F)F)cc3)C[C@H]2C(=O)N1CCc1ccccc1	-28.9%	i	-5.1%	22.4µM*	35.5µM*
O=C(c1n[nH]c2ccccc12)N1CCc2c(nc3cc(-c4ccccc4Cl)[nH]n3c2=O)C1	0.5%	i	i	4.9%	-3.0%
COCC1CN(C(C)=O)CC12CCN(C1CCN(C(C)=O)CC1)CC2 (stereo not drawn)	-2.8%	i	i	-9.9%	-2.5%
Cc1noc(-c2cccc(F)c2)c1C(=O)NCc1cccc2ccccc12	1.1%	i	i	-16.7%	?
Cc1ccc(CNC(=O)c2ccc3c(c2)CN(Cc2cc(F)c(F)c(F)c2)CCO3)cc1	-1.5%	i	-5.7%	?	35.5µM*
CC(C)c1ccc(CN2CCCC3(CCN(C(=O)c4ccnn4C)C3)C2)cc1 (stereo not drawn)	-14.9%	i	i	-26.8%	39.8µM*
O=C(NCc1ccccc1)C1CCCN(Cc2cccc(-c3cccs3)c2)C1 (stereo not drawn)	·	·	·	31.6µM*	?
CCN1C(=O)C2(CCN(S(=O)(=O)c3ccc(C(F)(F)F)cc3)CC2)c2ccccc21	-1.4%	i	2.0%	-10.9%	31.6µM*
CCOC(=O)c1ccc(NC(=O)Cn2c(N3CCc4ccccc4C3)nc(C)cc2=O)cc1	-13.1%	i	i	31.6µM*	31.6µM*
COCC1CN(C)CC12CCN(C(=O)CCCc1ccccc1)CC2 (stereo not drawn)	2.5%	i	i	?	?
COc1ccc(-c2noc([C@@H]3C[C@H](NCc4ccc(S(C)(=O)=O)cc4)CN3C)n2)cc1	?	44.7µM*	-0.4%	-29.2%	?
C=CCc1ccccc1OCCN(C)Cc1cc2ccc(F)cc2[nH]c1=O	?	i	-22.3%[11.5 µM]	35.5µM*	44.7µM*
COc1ccc(-n2cc(CN3C[C@@H](C)O[C@@H](C)C3)c(-c3cccc(F)c3)n2)cc1	-1.1%	i	-6.0%	-19.1%	?
COc1ccc(C(=O)N2CC(Oc3ccc(-c4nc(-c5ccccc5)no4)cc3)C2)cc1	0.9%	i	-8.1%	4.9%	5.2%
CC(C)CN1C(=O)COC[C@@H]1[C@H](O)c1ccc(NC(=O)C2CCCCC2)cc1	1.0%[70.6 µM]	i	-2.9%[88.5 µM]	-17.7%[138 µM]	?
C=CCNC(=O)CCc1c(C)nn(-c2ccccc2C)c1Oc1cccc(F)c1	-12.1%	i	-4.9%	?	-26.4%
CCOCCCNC(=O)N1CC(Oc2ccc(-c3nc(-c4ccccc4)no3)cc2)C1	0.562µM*	?	3.8%	-28.1%	?
O=C1Nc2ccc(-c3ccsc3)cc2C(=O)N2C[C@@H](NS(=O)(=O)c3ccc(F)cc3)C[C@@H]12	4.1%	i	-2.8%	-23.3%	-14.5%
O=C(NCc1ccccn1)C1CN(C2CCCCC2)C(=O)N1 (stereo not drawn)	·	·	i	-18.9%[138 µM]	2.1%[172 µM]
CCN(Cc1ccncc1)C(=O)c1cc(-c2cnn(CC)c2)nc2cc(C)ccc12	-11.4%	?	1.5%	2.82µM*	?
O=C1Nc2ccccc2O[C@H]2C[C@@H]1N(C(=O)NCc1ccccc1)C2	-20.8%[70.6 µM]	i	i	-10.2%[138 µM]	-7.5%[172 µM]
CC(C)CCCC1CN(C(=O)c2cn(C3CCC(N)CC3)nn2)CCO1 (stereo not drawn)	-0.1%	i	-15.9%	?	?
COc1cccc(-c2cn3c(n2)N(C(=O)c2cccs2)CCC3)c1	-3.3%	35.5µM*	-0.3%	-11.4%	?
COc1ccc(Nc2ncncc2-c2nc(-c3ccccc3)no2)cc1OC	-21.3%	i	i	-1.9%	-8.4%
SMILES	NPR1 antag	Luciferase inh	GPT2 inhibitor	3T3 cytotox	HEK293 tox
CC(C)c1ccc(CC(=O)N2CCCc3ncc(C(=O)NCCOc4ccccc4)cc32)cc1	?	?	-18.1%	?	39.8µM*
COc1ccc(C2Cn3cnc(C(=O)N4CCC(C(=O)Nc5cccc(Cl)c5)CC4)c3CO2)cc1 (stereo not drawn)	-24.1%	39.8µM*	i	-2.0%	?
CC(C)n1ccnc1CN1CCCC12CCN(c1ccc(C(F)(F)F)cn1)CC2	2.5%	i	-6.8%	?	35.5µM*
Cc1cc(OCCN(C)C)c(C)c2c1CC[C@@H]([C@H](C)C(=O)NCc1ccccc1)C2	-7.3%[70.6 µM]	i	-28.5%[88.5 µM]	56.2µM*	50.1µM*
COc1cccc(NC(=O)Cn2c(N3CCc4ccccc4C3)nc(C)cc2=O)c1	?	i	?	22.4µM*	20µM*
Cc1ccc(CNC(=O)N2C[C@@H](Oc3cccnc3)C[C@H]2C(=O)N2CCOCC2)cc1	4.4%	i	1.1%	-9.5%	-11.8%
COc1ccc(NC(=O)C2CCN(c3cc(C(F)(F)F)ncn3)CC2)cc1OC	-19.2%	i	?	-25.0%	?
CC1CCCN(c2ncnc3c2CN(c2ccccc2)C(=O)N(C)C3)C1 (stereo not drawn)	-0.1%	i	i	-7.4%	i
O=C(NCc1ccccc1F)C1CCCN(Cc2cccc(-c3cccs3)c2)C1 (stereo not drawn)	·	·	·	39.8µM*	44.7µM*
Cc1cc(C)c(CNC(=O)c2cc(-c3ccccc3F)cc3c2OCCN3C)c(=O)[nH]1	-18.0%[70.6 µM]	i	0.8%[88.5 µM]	50.1µM*	70.8µM*
CCOC(=O)CCNC(=O)N1c2ccccc2CC1c1nc(C(C)C)no1 (stereo not drawn)	8.3%	i	i	i	-2.3%
COCCNC(=O)c1cc(-c2ccsc2)nc2c1cnn2C	·	·	i	?	-8.7%[172 µM]
O=C1c2cnc(-c3ccsc3)nc2OCCN1c1cccc(C(F)(F)F)c1	?	63.1µM*	-20.2%[88.5 µM]	112µM*	100µM*
COc1ccc(CN2CCOc3nc(Cc4ccccc4)ncc3C2=O)cc1	-9.3%[70.6 µM]	i	?	?	?
O=C(NCCCc1ccccc1)C1CCCN(Cc2cccc(-c3cccs3)c2)C1 (stereo not drawn)	·	·	i	?	?
COc1ccccc1OCc1nnc(C(=O)N2CCC[C@@H]2C(c2ccccc2)c2ccccc2)n1-c1ccccc1	-7.5%	i	-1.7%	-27.9%	?
CCCCNC(=O)CCCN1C(=O)COc2ccc(C(C)(C)CC)cc21	-0.9%	i	-16.4%	?	44.7µM*
COc1cccc(CNC(=O)Cn2c(-c3ccc(F)cc3)nc(C)c(CCO)c2=O)c1	2.1%	i	i	?	?
Cc1ccccc1NC(=O)C1CCCN(c2cn[nH]c(=O)c2)C1 (stereo not drawn)	-2.8%	i	-43.1%	-10.3%	i
COc1ccc(OC)c(-c2ncc3c(n2)OCCN(c2cccc(C(F)(F)F)c2)C3=O)c1	-9.4%	i	3.0%	?	-25.0%
COc1ccccc1CC(=O)N1CCC2(CC1)N=C(c1cccc(Br)c1)NO2	-17.3%	i	i	?	?
COc1ccc(-c2cnc(Nc3cccnc3)c3c2CCO3)cn1	-7.4%[70.6 µM]	?	3.2%[88.5 µM]	?	70.8µM*
Cn1cc(-c2cn[nH]c2)c2nc(COc3ccccc3)cn2c1=O	-26.4%[70.6 µM]	i	3.4%[88.5 µM]	?	?
